Laboratory results taken from the supplement of paper PMC6555819.

The sequences below were run on THRa homodimer (NR concentration 90 nM) (assay: PBM binding z-score (relative to random genomic background probes); higher = stronger binding; sequences stand for … in GC…GCGATTGACAGCGTAGAATGAAGG).
Outline: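 Ligand-free nuclear receptor dimers were applied to custom Agilent 4×180K protein-binding microarrays whose double-stranded probes carried direct-repeat seeds, single-nucleotide variants, half-site ablations and random human genomic background sequences in 34-nt variable regions. Incubation lasted 1 h. Binding z-scores were computed against the random background probes from regression-normalized fluorescence.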

Q: How did the PBM binding z-score turn out when CTCGAATGGTCGTGCTCAGGTGAGTATACCAAAC was run?
A: 0.835

Q: Which PBM binding z-score does the source give for CCTGCTAGGTCATGGTCAGCTAGTCTACAGTATG here?
A: 1.25

Q: With GCTTGTAGATCAAGGTTAAGAATGACTAAGCTAA as the sequence, how does the PBM binding z-score read?
A: -0.00442

Q: With CCTATTAGTTGACCATAAGCGCAACCGAAGCTCG as the sequence, how does the PBM binding z-score read?
A: 0.809

Q: With CGGACTGGGGCATAAGGTTACCATAAGCCAGCCC as the sequence, how does the PBM binding z-score read?
A: 1.39

Q: With CCTGCTAGGTCATGGTCGGCTAATCTACAGTATG as the sequence, how does the PBM binding z-score read?
A: 1.29

Q: CCTAACGGGTCACGAGGTTATAGCACGACGAGCG was tested. Which PBM binding z-score did it give?
A: 0.791

Q: For CTACCAAGGTGAACAAGGTCGTTGTTTACTATTC, which PBM binding z-score is on record?
A: 1.76

Q: With TCATATAGGTAACGGTGAAAGTCGAACGATATGA as the sequence, how does the PBM binding z-score read?
A: -0.6

Q: With CGTCCAAGGTCTGAGAGGTCAGTGAATGCCGAGT as the sequence, how does the PBM binding z-score read?
A: 1.29

Q: For CTACCAAGTTGAACAAGGTCGTTGATTACTATTC, which PBM binding z-score is on record?
A: 1.57

Q: Which PBM binding z-score does the source give for ATCTCTAGGTAAGACTCAGTTCAGTTAAGAACGC here?
A: 0.728

Q: With TCTATTAGTTGATTGGGGCAACCGAAACAGCGGA as the sequence, how does the PBM binding z-score read?
A: 0.527

Q: Which PBM binding z-score does the source give for AGAATGAGGTTATACGTAGCTCAGGGAAGAAAGT here?
A: 0.226

Q: How did the PBM binding z-score turn out when ATCTCTATGTAAAGATAGTTCAGTGAATGCAAAT was run?
A: -0.195

Q: How did the PBM binding z-score turn out when CCTCGCAGGCCAGGGTCACTCAAGCATTTCGCTT was run?
A: 1.2

Q: Which PBM binding z-score does the source give for ATATGTAGGTTAAGGTTCATTCAGGTTGGTTCGC here?
A: 1.4

Q: How did the PBM binding z-score turn out when TAGCCTAGGTCATTGGGCCAGCATAGTACGCATC was run?
A: 0.613

Q: TCTTGTAGGTCAGCAGGTTAAGAAAGCTGGCCAA was tested. Which PBM binding z-score did it give?
A: -0.325

Q: For CCTACTGGGCCACGAAAGGTCAGTGATTCAGTGA, which PBM binding z-score is on record?
A: 0.0818

Q: Which PBM binding z-score does the source give for CCGACTGGGGCATAAGATTACCATAAGCCAGCCC here?
A: -0.917

Q: With ATATGTAGGTTACATTCGGGTCATTCAGGCTATG as the sequence, how does the PBM binding z-score read?
A: 3.23

Q: For ACTCGGACGACAAAGGTCAGAGCTACGCCAGTGA, which PBM binding z-score is on record?
A: -0.0567

Q: With GCTAGCTGGTCAGTAAAAGGTCACACACCGGTCG as the sequence, how does the PBM binding z-score read?
A: 1.36

Q: CCGACTGGGGTATAAGGTTACCATAAGCCAGCCC was tested. Which PBM binding z-score did it give?
A: 1.21

Q: TCATATAGGTAAAGGTGAAATTCGAACGATATGA was tested. Which PBM binding z-score did it give?
A: -0.553

Q: How did the PBM binding z-score turn out when CGTCCAAGGTAAAAGGTCAGTGAAGAGATGACGG was run?
A: 0.539

Q: AGTCAAAGTACAGGACGAGGTAACGTAAAGCACG was tested. Which PBM binding z-score did it give?
A: 0.878

Q: For CCTACTGGGCCATCAGGTTATTGATATCAACGTT, which PBM binding z-score is on record?
A: 0.712

Q: For TAGCCTAGGTCATTCAGAGGCCAGTATAGAAAGC, which PBM binding z-score is on record?
A: 0.653

Q: With CCTACAGGGCCATTCAGAGGTCATTGATCATATG as the sequence, how does the PBM binding z-score read?
A: 1.34

Q: With CGTCCAAGGTCAATGCTAGGTCAGTGGAAGCATT as the sequence, how does the PBM binding z-score read?
A: 2.84

Q: How did the PBM binding z-score turn out when GCTGCTAGGTCAGGCTGGTCAGCTAACGGGTACG was run?
A: 0.201

Q: With TCTAGTTGGTCCAAGGTCACACACTCGAAATGCG as the sequence, how does the PBM binding z-score read?
A: 4.14

Q: For CATACAGGGTCAGCTAGGCCATAGTAGGGACGGC, which PBM binding z-score is on record?
A: 0.737

Q: Which PBM binding z-score does the source give for CCTCGGAGGACAACAGGACGTCAGAGCTGCCAGA here?
A: -0.377

Q: TCGAGTAGGTTAGTCGGGGCAATCAGCCAACATA was tested. Which PBM binding z-score did it give?
A: -0.198

Q: With CGTCGAAGGTCAGCAGGTCAGTGAAAGCGACGTG as the sequence, how does the PBM binding z-score read?
A: 0.495

Q: How did the PBM binding z-score turn out when TAGCCTAGGTCATTCAGGGGCCCGTATAGAAAGC was run?
A: 0.839

Q: Which PBM binding z-score does the source give for GCTAGCAAGCCATTTGGGTCACTCAATGACGGGC here?
A: 0.353
